The full list was thinned out, with hits kept by preference.
ClpP mod: qHTS Assay for Activators of ClpP. Potency, µM (highest dose often 57.5 µM). purified B. subtilis ClpP, FRET peptide cleavage, 20 min. ATP-dependent Clp protease proteolytic subunit (Bacillus subtilis (strain 168)), P80244. 340,000 compounds, 1.9% hits; active = well fitted falling curve with a large enough effect; inconclusive = small, poorly fitted or top-dose-only effect; inactive = no such curve, though single readings can be large or run the other way; also: the source files actives as falling curves though it sought activators and does not explain the sign; nearly all actives have a fitted effect of over 65% in size
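Buffer: 100 mM Tris/HCl pH8, 100 mM KCl, 0.05% low protease BSA, 2.5% glycerol, 0.01% Tween-20. ClpP 10 microg/mL final; 20 min RT; delta FRET normalized to ADEP and DMSO controls.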
CBFb-RUNX1 inh: blocks binding between human CBF-beta and RUNX1 | AlphaScreen CBFb-His/RUNX1-biotin binding, biochemical | Potency, µM (titrated, usually from 59.8 µM), most hits filed as inhibitors | Q01196+Q13951 | 230,000 tested, under 10 active; active = well fitted curve in the direction sought with a large enough effect; inconclusive = small, poorly fitted or top-dose-only effect, or effect the other way, or another doubt; inactive = no such curve, though single readings can be large or run the other way
Target sequence (Q01196 whole entry, looked up): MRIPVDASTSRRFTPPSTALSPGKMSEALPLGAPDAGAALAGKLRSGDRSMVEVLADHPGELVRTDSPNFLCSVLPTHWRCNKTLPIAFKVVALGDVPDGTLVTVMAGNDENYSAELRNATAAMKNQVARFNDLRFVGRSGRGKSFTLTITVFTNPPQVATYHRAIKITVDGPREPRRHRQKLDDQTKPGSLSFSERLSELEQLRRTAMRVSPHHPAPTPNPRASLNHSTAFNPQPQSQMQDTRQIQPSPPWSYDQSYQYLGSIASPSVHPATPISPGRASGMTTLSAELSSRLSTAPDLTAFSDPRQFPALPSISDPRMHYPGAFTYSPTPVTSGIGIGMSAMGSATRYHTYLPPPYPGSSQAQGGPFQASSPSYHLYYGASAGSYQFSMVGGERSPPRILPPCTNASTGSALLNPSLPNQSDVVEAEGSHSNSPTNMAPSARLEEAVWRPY
Target sequence (Q13951 whole entry, looked up): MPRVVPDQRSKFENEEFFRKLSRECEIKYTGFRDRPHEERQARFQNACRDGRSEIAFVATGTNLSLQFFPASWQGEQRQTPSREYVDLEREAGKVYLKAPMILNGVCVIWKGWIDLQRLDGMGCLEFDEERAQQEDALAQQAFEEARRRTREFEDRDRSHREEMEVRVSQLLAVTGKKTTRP
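AlphaScreen proximity signal reports loss of binding between His-tagged CBF-beta and biotin-labelled RUNX1, each at 30 nM. Proteins are pre-associated for 20 minutes, compounds added for 15 minutes, then beads for 90 minutes, all at ambient temperature.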
Rango dissoc inh: prevents RanGTP from dissociating the Rango-importin beta complex; O95149+P62826; Biochemical FRET Rango-importin beta, RanGTP-induced dissociation; Potency, µM (series often up to 46.1 µM); 340,000 compounds, 0.071% hits; also: nearly all actives have a fitted effect of over 45% in size
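Compounds preincubate 5 min with complex of recombinant Rango and importin beta in PBS with 1 mM DTT. Ran (0.6 uM) loaded with 2 mM GTP plus 0.2 uM RCC1 starts dissociation; FRET is recorded 45 min later.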
Rango-impB inh: Rango-importin beta binding inhibition | Rango CFP/YFP FRET sensor + importin beta, 45 min | 340,000 compounds, 0.031% hits | AID 540263 | Potency, µM (titrated, usually from 92.2 µM); also: nearly all actives have a fitted effect of over 15% in size
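FRET biosensor (snurportin 1 IBB flanked by EYFP and cerulean), 50 nM, with compound 5 min, then 0.125 microM importin beta in PBS, 1 mM DTT, 0.02% Tween-20, 0.1% BSA. CFP/YFP ratio read after 45 min at room temperature; pre-read flags interference.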
MBNL1 CUG block: inhibitors of human MBNL1 binding to CUG repeat RNA; TR-FRET MBNL1-His/biotin-(CUG)12 binding, 665/545 ratio; Potency, µM (top dose mostly 57.5 µM), usual class: inhibitors; 280,000 compounds, 0.036% hits; AID 2675; active = well fitted inhibition curve with a large enough effect in the signal ratio, with a control signal flat, not every such curve was filed as active; inconclusive = small, poorly fitted or top-dose-only effect, or effect the other way, or a change in a side signal; inactive = no such curve, though single readings can be large or run the other way; the % refers to the signal ratio
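TR-FRET readout: Ex 340 nm, 665/545 nm emission ratio, normalized to buffer-only (basal) and MBNL1-(CUG)12 controls. Complex of MBNL1-His with Biotin-(CUG)12, compounds 92 nM–58 uM, incubated 60 min at room temperature.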
A number is an active result; . = inactive; ? = inconclusive; / = no result shown; [ ] = another dose, or the depositor's remark. Unless noted, calls follow the shape of the full dose curve.

SMILES	ClpP mod	CBFb-RUNX1 inh	Rango dissoc inh	Rango-impB inh	MBNL1 CUG block
O=C(c1ccc(Cl)cc1)N1CCC(C(=O)N2CCCc3ccccc32)CC1	31.6µM	/	.	.	.
CCCCCCCCOc1ccc(C2OC34CCCCC3C(C#N)(C#N)C2(C#N)C(=N)O4)cc1 (stereo unspecified)	20µM	.	?	?	?
COC(=O)c1ccc(NC(=O)c2nc(S(=O)(=O)Cc3ccccc3F)ncc2Cl)cc1	.	/	/	/	/
COc1cc(OC)c2c(c1Cl)O[C@@]1(C2=O)[C@H](C)CC(=O)C[C@@H]1OC	/	.	/	/	/
O=C1CCSC2(C(=O)N(Cc3ccc(F)cc3)c3ccccc32)N1c1cccc(F)c1 (stereo unspecified)	.	/	/	/	/
CC(=O)NC(Cc1cccc(F)c1)C(=O)NC1CCN(c2ncccc2[N+](=O)[O-])CC1 (stereo unspecified)	.	.	.	.	?
N#Cc1c(/N=C/c2ccc(-c3ccc(C(=O)O)c(Cl)c3)o2)sc2c1CCCC2	35µM	/	.	.	/
CCOC(=O)c1sc2nc[nH]c(=O)c2c1C	32µM	.	.	.	.
Cc1ccc(S(=O)(=O)N(C)C)cc1NC(=S)NNC(=O)C1CC1	.	.	.	.	.
Cc1cccc(C(=O)Nc2cccc(OCc3cc(=O)n4ccccc4n3)c2)c1	.	/	/	/	/
CCN(C(=O)CCS(=O)(=O)c1cc2c(cc1C)NC(=O)CO2)c1cccc(C)c1	.	/	/	/	/
COc1ccc(S(=O)(=O)NCc2ccc(C(=O)N3CCc4ccccc4C3)cc2)cc1	.	.	.	?	/
CCN(CC)c1ccc(/C=N/NC(=O)Cc2cccs2)cc1	28.2µM	.	.	.	.
O=C1c2ccccc2NC(c2cccnc2)N1c1ccccc1F (stereo unspecified)	11µM	.	.	.	/
CCOC(=O)c1cc(-c2ccc3c(c2)OCCO3)nc2c1c(C)nn2CCC#N	?	?	.	?	.
COc1ccc([C@H]2c3cc(OC)c(OC)cc3C[C@@H](C)[C@@H]2C)cc1OC	/	.	/	/	/
O=C(NCc1cccs1)c1cnc2ccccn2c1=O	25µM	.	.	.	?
C=CCNc1nc(N2CCCC2)nc2ccccc12	32µM	.	.	.	.
COc1ccc(C2C(C(C)=O)=C(C)Nc3ncnn32)cc1OC (stereo unspecified)	.	.	.	.	.
CC(C)CCOc1ccc(CC(=O)NO)cc1	.	/	/	/	/
COc1ccc(CNC(C)C2COc3ccccc3O2)c(OC)c1 (stereo unspecified)	28µM	.	.	.	.
CCc1ccc(NC(=O)CCS(=O)(=O)c2ccc3c(c2)n(C)c(=O)c(=O)n3C)cc1	.	/	/	/	/
COc1ccc(-c2nc(CS(=O)CC(=O)NCCCN3CCCC(C)C3)c(C)o2)cc1OC (stereo unspecified)	.	/	.	.	.
Cc1ccc(-n2nc(CO)c(C(=O)NCc3ccccn3)n2)cc1C	.	/	/	/	/
Cc1ccc(-c2nc3cc(C)ccc3o2)cc1	31.6µM	.	.	.	.
SMILES	ClpP mod	CBFb-RUNX1 inh	Rango dissoc inh	Rango-impB inh	MBNL1 CUG block
COC(=O)c1ccc2ccn(CC(=O)NC3CCCCC3)c2c1	8.9µM	.	.	.	.
O=C(Nc1cccc(-c2nc3ccccc3s2)c1)c1cc(=O)c2ccccc2o1	.	.	.	.	.
O=C1NC(c2cccc3ccccc23)Nc2ccccc21 (stereo unspecified)	?	/	.	.	/
CC(C)(C)Nc1oc(-c2ccccc2)nc1-c1ccc(C(F)(F)F)cc1	/	.	/	/	/
NS(=O)(=O)O	/	.	/	/	/
Cn1cc(S(=O)(=O)N2CCCC2)cc1C(=O)Nc1ccc(C(F)(F)F)cc1	.	/	/	/	/
O=C(COC(=O)c1ccccc1Cl)Nc1cccnc1Cl	.	/	.	.	/
COc1cccc2c1Oc1ncccc1N(c1ccc(C(=O)NCc3ccccc3C)s1)C2	32µM	/	/	/	/
CCN(CC(=O)N1CCOCC1)S(=O)(=O)c1cc(Cl)ccc1Cl	32µM	/	.	.	.
CS/C(=N\S(=O)(=O)c1cccs1)Nc1ccc(F)c(Cl)c1	20µM	.	.	.	?
CCCc1cc(N2CCN(C(=O)c3ccco3)CC2)n2c(nc3ccccc32)c1C#N	35.5µM	.	?	?	?
COc1cc(-c2cc(-c3nnco3)c3ccccc3n2)cc(OC)c1OC	13µM	.	.	.	.
Cc1ccc(S(=O)(=O)NNC(=S)Nc2ccccc2)cc1	.	.	.	.	.
N#CC1=C(N)Oc2n[nH]c(-c3cccs3)c2C1c1ccoc1 (stereo unspecified)	28µM	.	.	.	.
CC(C)C(=O)Nc1ccc(/C=C2\C=Cc3ccccc32)cc1	.	/	/	/	/
CCCCCCCCCC[n+]1ccc(/C=C/c2c(C)[nH]c3ccccc23)cc1	.	/	/	/	/
Cc1ccc(OCC(=O)N(Cc2ccc(Cl)cc2)Cc2ccco2)cc1C	.	/	/	/	/
Cc1ccc2nc(-c3cccc(Br)c3)cc(C(=O)NCC3CCCO3)c2c1 (stereo unspecified)	14µM	/	.	.	.
Cc1cc(C)c2c(c1)-c1cc(C)nn1C(c1ccc3c(c1)OCO3)N2 (stereo unspecified)	32µM	.	.	.	.
Cc1ccc(/C=C/C(=O)c2ccccc(=O)c2O)c(C)c1	.	.	8.2µM	?	.[11.5 µM]
CS(=O)(=O)c1cccc(C(=O)Nc2nnc(C3=COCCO3)o2)c1	10µM	/	.	.	/
CCCCCOc1ccc(C2C(C(C)=O)=C(C)Nc3ncnn32)cc1OC (stereo unspecified)	11µM	.	.	.	.
CCOC(=O)c1cc(-c2ccc(Cl)cc2)nc2c1c(C)nn2CCC#N	35.5µM	.	.	.	.
CCOC(=O)CNc1c(-c2ccc(F)cc2)nc2cnccn12	25µM	.	?	?	?
COc1ccc(OCc2nc(C#N)c(NCc3ccccc3Cl)o2)cc1	.	/	/	/	/
SMILES	ClpP mod	CBFb-RUNX1 inh	Rango dissoc inh	Rango-impB inh	MBNL1 CUG block
C/C(Cc1ccccc1)=N\NC(=O)C1CCCCC1	28µM	.	.	.	.
CC(=O)c1cc(C#N)c(SCCC(C)C)nc1C	.	.	.	.	.
CCc1ccc2oc(=O)cc(CN(C)Cc3ccccc3)c2c1	16µM	.	.	?	.
O=S(=O)(c1cccnc1)N1CCN(c2nc(-c3cccs3)nc3ccccc23)CC1	32µM	/	/	/	/
CCN(C(=O)CCS(=O)(=O)c1cc2[nH]c(=O)c(=O)[nH]c2cc1C)c1ccccc1	31.6µM	/	/	/	/
COc1cc(NC(=O)c2cc(Cl)ccc2Cl)ccc1-c1cc2ccccc2oc1=O	28.2µM	.	.	.	.
Oc1ccccc1CNc1ccc(Br)cn1	3.2µM	.	.	.	.
COc1ccc(CCNC(=O)C(=O)c2c[nH]c3ccccc23)cc1	/	.	/	/	/

Assay outcomes from PubChem.
